Laboratory results as given in PubChem BioAssay AID1259349 (Broad Institute, 2017).
About 1,100 (6.5%) of roughly 17,000 compounds were called active. The sample as a whole holds a higher share of actives than the screen did. Values without a mark were called inactive.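 How the source made its calls: active means z-score of -3 or lower, meaning strong loss of probe binding signal; inactive means the rest.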

What follows are compounds tested against Insulin-degrading enzyme (Homo sapiens) (UniProt P14735) (assay: displacers of FL-6b probe from IDE – biochemical, fluorescence anisotropy, probe displacement, primary screen (AID 1259349;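 further: His-tagged human IDE residues 42-1019 made in E. coli with 30 nM FL-6b probe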)). Conditions: purified IDE, FL-6b probe fluorescence polarization; at 20 µM; stronger effect = lower value.
Insulin-degrading enzyme (Homo sapiens), sequence (P14735 42-1019 limits assumed): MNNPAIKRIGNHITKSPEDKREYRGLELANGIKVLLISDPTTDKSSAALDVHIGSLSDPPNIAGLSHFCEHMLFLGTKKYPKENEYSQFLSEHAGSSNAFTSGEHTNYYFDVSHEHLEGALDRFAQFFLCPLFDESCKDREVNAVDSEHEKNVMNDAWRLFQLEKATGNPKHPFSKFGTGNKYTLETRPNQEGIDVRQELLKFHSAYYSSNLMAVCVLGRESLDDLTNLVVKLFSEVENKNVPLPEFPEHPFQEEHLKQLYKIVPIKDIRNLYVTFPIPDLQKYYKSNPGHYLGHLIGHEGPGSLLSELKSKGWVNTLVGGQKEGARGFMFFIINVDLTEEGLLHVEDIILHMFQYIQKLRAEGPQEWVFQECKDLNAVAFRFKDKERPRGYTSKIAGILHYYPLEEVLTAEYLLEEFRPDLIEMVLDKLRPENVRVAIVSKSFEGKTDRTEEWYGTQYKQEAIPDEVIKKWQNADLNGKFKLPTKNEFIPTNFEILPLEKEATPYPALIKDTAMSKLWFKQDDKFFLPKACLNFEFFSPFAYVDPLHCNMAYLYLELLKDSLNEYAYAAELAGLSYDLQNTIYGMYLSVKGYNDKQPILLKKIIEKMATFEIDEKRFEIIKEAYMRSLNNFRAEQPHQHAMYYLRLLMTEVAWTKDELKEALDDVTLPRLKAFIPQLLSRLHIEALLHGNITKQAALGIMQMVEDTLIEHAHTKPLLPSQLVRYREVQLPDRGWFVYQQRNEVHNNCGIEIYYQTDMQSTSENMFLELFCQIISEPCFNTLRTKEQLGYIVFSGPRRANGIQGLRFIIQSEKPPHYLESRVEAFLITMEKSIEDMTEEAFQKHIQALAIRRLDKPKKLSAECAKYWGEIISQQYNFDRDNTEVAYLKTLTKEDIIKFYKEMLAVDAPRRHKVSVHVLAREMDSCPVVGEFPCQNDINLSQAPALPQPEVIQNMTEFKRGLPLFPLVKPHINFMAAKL

| Structure (SMILES) | z-score |
| --- | --- |
| O=C(C1CC1)N1CC(=O)N2[C@H](CO)[C@@H](c3ccc(-c4ccccc4F)cc3)[C@@H]2C1 | -6.21 (active) |
| Cc1ccccc1-c1ccc([C@H]2[C@@H](CO)N3C(=O)CN(C(=O)c4cccnc4)C[C@@H]23)cc1 | -8.42 (active) |
| O=C(C[C@H]1CC[C@@H]2NC[C@H](O)COC[C@H]2O1)NCCN1CCCCC1 | -0.195 |
| O=C(c1cccnc1)N1CC(=O)N2[C@H](C1)[C@H](c1ccc(-c3ccccc3F)cc1)[C@@H]2CO | -1.28 |
| Cc1cccc(-c2ccc([C@@H]3[C@H](CO)N4CCCCN(Cc5ccncc5)C[C@@H]34)cc2)c1 | -5.19 (active) |
| N#C[C@@H]1[C@@H](c2ccccc2)[C@@H](CO)N1C(=O)Cc1ccccc1 | 0.975 |
| O=S(=O)(Cc1ccccc1)N1CCCCN2[C@@H](CO)[C@H](c3ccc(-c4ccccc4)cc3)[C@@H]2C1 | 2.58 |
| CN(C)C(=O)c1cccc(-c2ccc([C@H]3[C@@H](CO)N4C(=O)CN(C(=O)C5CC5)C[C@@H]34)cc2)c1 | 3.52 |
| CCCNC(=O)N1CC(=O)N2[C@@H](CO)[C@H](c3ccc(-c4ccc(C)cc4)cc3)[C@@H]2C1 | -1.44 |
| CC(=O)N1[C@@H](CO)[C@@H](c2ccccc2)[C@@H]1CN(C)C(=O)CN1CCOCC1 | 0.517 |
| COCC(=O)N1[C@H](CO)[C@@H](c2ccc(C#Cc3ccccc3F)cc2)[C@@H]1C#N | -3.16 (active) |
| N#C[C@@H]1[C@@H](c2ccc(C3=CCCCC3)cc2)[C@@H](CO)N1C(=O)c1cccc(F)c1 | 2.45 |
| CC(=O)NC[C@H]1[C@@H](c2ccc(C#CC(C)C)cc2)[C@@H](CO)N1Cc1ccccn1 | -1.78 |
| CCCC#Cc1ccc([C@H]2[C@H]3CN(Cc4cncnc4)CCCCN3[C@H]2CO)cc1 | 1.82 |
| COCCN(C[C@H]1[C@H](c2ccccc2)[C@@H](CO)N1C(C)=O)C(=O)c1cccnc1 | -0.97 |
| Cn1cnc(S(=O)(=O)N2CCCCN3[C@@H](CO)[C@@H](c4ccc(C#CC5CCCC5)cc4)[C@@H]3C2)c1 | 1.81 |
| C[C@@H]1CN([C@H](C)CO)C(=O)CCCn2cc(nn2)CO[C@@H]1CN(C)C(=O)Nc1ccc2c(c1)OCO2 | -0.664 |
| CCS(=O)(=O)N1[C@H](C#N)[C@H](c2ccc(-c3cccc(F)c3)cc2)[C@@H]1CO | 0.519 |
| CCCNC(=O)C[C@@H]1CC[C@H]2[C@@H](COC[C@H](O)CN2C(=O)Nc2ccc(Cl)c(Cl)c2)O1 | -0.531 |
| CC(C)NC(=O)N1[C@H](C#N)[C@@H](c2ccc(-c3ccc(F)cc3)cc2)[C@H]1CO | 2.54 |
| CC(C)C#Cc1ccc([C@@H]2[C@H]3CN(C(=O)NC(C)C)CCCCN3[C@H]2CO)cc1 | 1 |
| COc1ccc(CN(C)C[C@@H]2Oc3ccc(NC(=O)Nc4ccc5c(c4)OCO5)cc3CC(=O)N([C@H](C)CO)C[C@H]2C)cc1 | 1.72 |
| Cn1cnc(S(=O)(=O)N2CCCCN3[C@H](CO)[C@@H](c4ccc(-c5ccc(F)cc5)cc4)[C@@H]3C2)c1 | 3.91 |
| CCS(=O)(=O)N1CCCCN2[C@@H](CO)[C@@H](c3ccc(-c4ccccc4)cc3)[C@@H]2C1 | -3.06 (active) |
| O=C(C1CCCC1)N1[C@@H](CO)[C@@H](c2ccccc2)C12CN(Cc1ccc(F)cc1)C2 | 1.26 |
| CCCNC(=O)N1[C@H](CNC(=O)c2cccc(F)c2)[C@H](c2ccccc2)[C@@H]1CO | 1.46 |

| Structure (SMILES) | z-score |
| --- | --- |
| O=C(Nc1cccc(F)c1)N1CC(=O)N2[C@H](C1)[C@H](c1ccc(-c3ccccc3F)cc1)[C@@H]2CO | 0.741 |
| O=C(c1ccncc1)N1CCCCN2[C@H](CO)[C@@H](c3ccc(C#Cc4ccccn4)cc3)[C@H]2C1 | -2.35 |
| O=S(=O)(c1ccccc1F)N1[C@@H]2CNC[C@H]1C2c1ccc(-c2cncnc2)cc1 (some centres not stated) | 2.04 |
| COc1ccc(-c2ccc([C@H]3[C@H]4CN(C(=O)c5ccc6c(c5)OCO6)CCCCN4[C@H]3CO)cc2)cc1 | 0.126 |
| COc1ccc(S(=O)(=O)N2CCCCN3[C@@H](CO)[C@@H](c4ccc(C#CCC(C)C)cc4)[C@@H]3C2)cc1 | 4 |
| COCCNC(=O)C[C@H]1CC[C@@H]2[C@H](COc3ccc(NC(=O)Nc4cccc(F)c4)cc3C(=O)N2C)O1 | -0.769 |
| O=C(C1CCCC1)N1CC(=O)N2[C@H](CO)[C@H](c3ccc(Br)cc3)[C@@H]2C1 | 1.85 |
| C[C@H](NC(=O)C[C@@H]1C[C@@H]2c3cc(NS(=O)(=O)c4ccc(F)cc4)ccc3O[C@@H]2[C@@H](CO)O1)c1ccccc1 | -0.633 |
| O=C(C1CCCC1)N1CC(=O)N2[C@H](CO)[C@H](c3ccc(Br)cc3)[C@H]2C1 | 3.78 |
| Cc1cccc(-c2ccc([C@H]3[C@H](CO)N4CCCCN(S(=O)(=O)c5cn(C)cn5)C[C@@H]34)cc2)c1 | -4.09 (active) |
| N#C[C@H]1[C@H](c2ccccc2-c2ccc(F)cc2)[C@H](CO)N1C(=O)Cc1ccncc1 | 2.04 |
| O=C(C1CCCCC1)N1CC(=O)N2[C@H](CO)[C@H](c3ccc(-c4ccccc4F)cc3)[C@H]2C1 | -2.1 |
| COc1ccc2c3c([nH]c2c1)[C@@H](CO)N(C(=O)C1CC1)CC31CCN(C(=O)c2ccncc2)CC1 | 1.3 |
| O=C(c1ccccn1)N1CC2(C1)[C@@H](c1ccccc1)[C@@H](CO)N2C(=O)C1CCCCC1 | -4.56 (active) |
| C[C@@H]1CN([C@H](C)CO)C(=O)c2cc(NC(=O)Cc3ccccc3)ccc2O[C@@H](C)CCCCO[C@@H]1CN(C)Cc1ccncc1 | -1.57 |
| OC[C@@H]1[C@H](c2ccc(C3=CCCC3)cc2)[C@H]2CN(Cc3ccncc3)CCCCN12 | 1.19 |
| COc1cccc(-c2ccc([C@@H]3[C@@H](C#N)N(C(=O)c4ccccn4)[C@H]3CO)cc2)c1 | -4.27 (active) |
| O=C(C1CCCCC1)N1CC(=O)N2[C@H](CO)[C@@H](c3ccc(-c4ccccc4F)cc3)[C@@H]2C1 | -3.81 (active) |
| O=C1C[C@@H](c2ccccc2)C(=O)N[C@H](c2ccc(F)cc2)C/C=C\CCN1 | 1 |
| CCC(=O)N1[C@@H](CO)[C@H](c2ccc(-c3cccc(F)c3)cc2)[C@@H]1CNC(C)=O | 2.2 |
| COc1ccccc1-c1ccc([C@@H]2[C@@H](CO)N3CCCCN(S(=O)(=O)c4cn(C)cn4)C[C@H]23)cc1 | -2.23 |
| N#C[C@@H]1[C@@H](c2ccc(/C=C/c3ccccc3)cc2)[C@@H](CO)N1C(=O)C1CC1 | -0.906 |
| OC[C@@H]1[C@H](c2ccc(Br)cc2)[C@@H]2CN(Cc3ccccn3)CCCCN12 | 0.871 |
| Cc1noc(C)c1S(=O)(=O)Nc1ccc2c(c1)C(=O)N([C@@H](C)CO)C[C@@H](C)[C@H](CN(C)C(=O)Nc1cccc3ccccc13)OCCCC[C@H](C)O2 | 0.278 |
| O=C(C1CC1)N1CCCCN2[C@H](C1)[C@@H](c1ccc(-c3cccc(F)c3)cc1)[C@@H]2CO | -3.66 (active) |
| CCCNC(=O)N1[C@H](CO)[C@@H](c2ccc(-c3ccc(C(=O)N(C)C)cc3)cc2)[C@@H]1C#N | -1.53 |
